TDP1 cell noCPT = qHTS for Inhibitors of human tyrosyl-DNA phosphodiesterase 1 (TDP1): qHTS in cells in absence of CPT. DT40 Tdp1-/- hTDP1 cells, no CPT, ATP luminescence, 48 h. Potency, µM (titrated, usually from 46.2 µM), without a hit: top-dose activity change, negative = growth inhibition, hits mostly inhibitors. 420,000 tested, 15% active. AID 686978, 2013; further: potency means the concentration at half of the fitted maximal effect; nearly all actives have a fitted effect of over 55% in size
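Chicken DT40 Tdp1-/- cells stably complemented with human TDP1 were seeded at 400 cells/well with DMSO in place of 20 nM camptothecin. After compound pinning, cells grew at least 48 hr at 37 °C; viability read by CellTiter-Glo luminescence.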
VP16 counter = Gal4-VP16 reporter inhibition counter-screen; Drosophila S2 Gal4-VP16 UAS-luciferase, luminescence, 20 h; Potency, µM (top dose mostly 53.6 µM), inactives show at the highest dose activity, negative = inhibition, actives largely listed as inhibitors; 310,000 tested, 3.5% active;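 further: Gal4-VP16 expression switched on by copper sulfate through the metallothionein promoter; potency means the concentration at half of the fitted maximal effect; nearly all actives have a fitted effect of over 50% in size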
IL-1B inflam inh = blocks inflammasome-driven IL-1 beta release | THP-1 LPS/ATP IL-1B secretion, AlphaLISA, 16 h; hits give low values | activity change, % at 57.5 µM | 360,000 tested, 4.7% active | AID 743279; in the data active means activity change below about -50%; inconclusive means mostly about -30% to -49%
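Secreted IL-1B measured by AlphaLISA bead assay after 16 h compound exposure of THP-1 cells; compounds (final up to 57.5 uM) added 1 h before LPS (250 ng/mL) and ATP (1.25 mM) stimulation; lower signal means less secretion.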
TDP1 cell CPT = DT40-hTDP1 cell growth loss with CPT; 420,000 tested, 12% active; AID 686979; chicken DT40 Tdp1-/-;hTDP1 cells + 20 nM CPT, ATP luminescence, 48 h; Potency, µM (highest dose often 46.2 µM), for the others: at the top dose activity change, negative = growth inhibition, hits mostly inhibitors; further: potency means the concentration at half of the fitted maximal effect; nearly all actives have a fitted effect of over 55% in size
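Chicken DT40 Tdp1-/- cells stably complemented with human TDP1 were seeded at 400 cells/well in medium containing 20 nM camptothecin, exposed to pin-transferred compounds, and grown at 37 °C for at least 48 hr. Viability was read as ATP luminescence.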
RORg inh = inhibitors of mouse ROR gamma transcriptional activity; P51450; Drosophila S2 Gal4-RORgamma UAS-luciferase reporter, 20 h; Potency, µM (highest dose often 53.6 µM), for inactives: top-dose activity change, negative = inhibition, hits mostly inhibitors; 310,000 tested, 5.4% active; further: potency means the concentration at half of the fitted maximal effect; nearly all actives have a fitted effect of over 60% in size
Target sequence (P51450 whole entry, looked up, the tested form may be a part): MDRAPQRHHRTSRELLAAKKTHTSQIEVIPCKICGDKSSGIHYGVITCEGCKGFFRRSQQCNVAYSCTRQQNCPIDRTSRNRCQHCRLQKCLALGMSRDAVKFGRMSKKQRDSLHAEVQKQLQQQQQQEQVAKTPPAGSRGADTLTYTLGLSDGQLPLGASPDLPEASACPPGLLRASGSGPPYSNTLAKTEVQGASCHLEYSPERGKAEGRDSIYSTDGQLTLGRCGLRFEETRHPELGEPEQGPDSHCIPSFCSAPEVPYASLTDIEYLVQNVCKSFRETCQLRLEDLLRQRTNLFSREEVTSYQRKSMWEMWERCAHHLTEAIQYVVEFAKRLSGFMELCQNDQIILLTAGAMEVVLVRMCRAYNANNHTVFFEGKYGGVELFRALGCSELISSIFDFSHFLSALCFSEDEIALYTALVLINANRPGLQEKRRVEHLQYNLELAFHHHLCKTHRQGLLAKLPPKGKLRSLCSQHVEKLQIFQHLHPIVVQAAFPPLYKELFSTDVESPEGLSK
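Read-out: Photinus luciferase luminescence; inhibitors lower reporter signal. Insect Schneider cells with Gal4-ROR gamma fusion under metallothionein promoter, UAS reporter; 700 uM final copper sulfate induction, 20 hr, ambient temperature.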
LDHA inh = blocks human lactate dehydrogenase A; 480,000 tested, 0.15% active; purified LDHA, NADH/diaphorase-resazurin fluorescence; hits give low values; AID 1347041; activity change, % (values are at about 110 or 230 µM); in the data active means activity change below about -30%; inconclusive means mostly about -25% to -30%;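 further: plate controls were DMSO wells for no effect and wells without enzyme for full effect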
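Remaining NADH was detected by diaphorase (0.133 mg/mL) converting 37 µM resazurin to fluorescent resorufin, read at 0 and 20 minutes. The preceding 5-minute room-temperature reaction used 2 nM LDHA, 0.2 mM sodium pyruvate and 0.06 mM NADH at pH 7.4.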
An asterisk follows results filed as active; i = inactive; ? = inconclusive; . = no result given. Most compounds without a hit are left out; they make up all but 18% or so of the library. Unless noted, the call rests on the fitted dose curve; in most records, active means well fitted curve in the direction sought with a large enough effect; inconclusive means small, poorly fitted or top-dose-only effect, or another doubt; inactive means no such curve, though single readings can be large; an effect the other way counts as inactive or inconclusive. Unless noted, on the % scale 0 is the no-effect control and ±100 the full control effect.

SMILES	TDP1 cell noCPT	VP16 counter	IL-1B inflam inh	TDP1 cell CPT	RORg inh	LDHA inh
S=c1nccc(-c2ccccc2)[nH]1	.	.	.	.	.	12
CCOc1c(Br)cc(/C=C2\N=C(C)OC2=O)cc1Br	?	-11%	-1	21µM*	8%	-5
CCCn1c(=O)n(CC(=O)Nc2ccc(C(C)CC)cc2)c(=O)c2c1nc(C)n2CCOC (stereo not given)	.	.	.	.	.	1
CC1Cc2ccccc2N1C(=O)Cn1cnc2c1c(=O)n(C)c(=O)n2C (stereo not given)	23µM*	7%	i	?	-4%	1
COCCNC(=O)/C(C#N)=C/C=C/c1ccccc1	?	0%	-93*	-25%	1%	0
O=C(Nc1nnc(-c2ccccc2Cl)o1)c1cc2cc([N+](=O)[O-])ccc2s1	.	-4%	.	.	-20%	.
O=C(c1cccs1)c1c[nH]cc1-c1ccccc1	-20%	.	-57*	-6%	.	-3
Cn1c(=O)[nH]c(=O)c2c1nc(N1CCN(Cc3ccc(F)cc3)CC1)n2C/C=C/c1ccccc1	.	.	.	.	.	-4
COc1ccc2nc(-c3cccc(N)c3)[nH]c2c1	23µM*	13µM*	-28	?	?	2
O=C(NCc1nc2ccccc2[nH]1)c1cccc(Cl)c1	-5%	.	.	-22%	.	-9
C=CCc1ccc(OCC(O)CN2CCN(Cc3ccc(Cl)cc3)CC2)c(OC)c1 (stereo not given)	21µM*	?	?	?	51%	-5
CCOC(=O)c1cnc2ccccc2c1N1CCC(C(N)=O)CC1	.	.	.	.	.	-2
Cc1ccc(CNCc2c(C(=O)O)n(Cc3ccc(C)cc3)c3cc(C)ccc23)cc1	?	.	.	23µM*	.	3
CC(=O)NNC(=S)NC1CC2CCC1C2 (stereo not given)	.	.	.	.	.	-7
COc1ccc(F)cc1CN1CCN(c2cc(C)nc3c4c(C)cc(C)nc4nn23)CC1	.	?	.	.	20µM*	.
COc1ccc(S(=O)(=O)N(CC(=O)NCCSc2ccccc2)c2ccc(C)cc2)cc1	13µM*	.	.	18µM*	.	-4
COc1cc([N+](=O)[O-])cc(/C=C2/SC(=S)N(Cc3ccccc3)C2=O)c1O	7.3µM*	5µM*	3	16µM*	?	3
CCc1ccc(OC(=O)/C=C/c2ccco2)cc1	14%	1%	46	-4%	10%	-6
COc1cc(CCC(=O)NCc2cccs2)cc(OC)c1OC	.	.	.	.	.	6
O=C(NCC(c1cccs1)N1CCCCCC1)c1cc(=O)c2ccc(Br)cc2o1 (stereo not given)	.	.	.	.	.	-31*
O=C1c2cccc3cccc(c23)C(=O)N1OS(=O)(=O)c1ccc(Cl)cc1	18µM*	-5%	-1	?	5%	-11
Brc1ccccc1CSc1nnc(-c2cccnc2)o1	.	.	.	.	.	9
COCCNC(=O)c1ccc2c3n(nc2c1)-c1ccc(Cl)cc1CO3	21µM*	-29%	-9	?	-38%	-1
O=C(c1ccsc1)N1CCCC(N2CCN(c3ccccc3F)CC2)C1 (stereo not given)	?	-2%	18	-27%	3%	-3
O=C(C1CC1)N1CCc2cc(Br)cc(S(=O)(=O)N3CCCCCC3)c21	21µM*	-26%	-1	?	-7%	-5
Cc1ccc(Nc2nc(N)nc(CSc3nncn3C)n2)cc1	-4%	11µM*	14	20%	-84%	3
O=C(NC1Cc2ccccc2C1)C1CC1	.	.	.	.	.	5

Bioassay records as filed in PubChem.
